In ChEMBL document CHEMBL3988442, “University of Dundee, Small-Polar-MMV Screening Library” (2021):
For some of these results: Measured potencies and affinities stand elsewhere.

What was measured:
Design in all cases: scale not given: direction of the effect not stated beside the values
[1] = target: Protein translocase subunit SecA (Escherichia coli (strain K12)) (UniProt P10408); test: Assay to Identify E. coli SecA ATPase Inhibitors; type: functional; conditions: 30 µM
[2] = target: T1, Ubiquitin-activating enzyme e1, putative (Leishmania donovani (strain BPK282A1)) (UniProt E9BSI1); test: Leishmania donovani Ubiquitin Activating Enzyme (LdE1); type: functional; conditions: 30 µM
T1 sequence (whole entry): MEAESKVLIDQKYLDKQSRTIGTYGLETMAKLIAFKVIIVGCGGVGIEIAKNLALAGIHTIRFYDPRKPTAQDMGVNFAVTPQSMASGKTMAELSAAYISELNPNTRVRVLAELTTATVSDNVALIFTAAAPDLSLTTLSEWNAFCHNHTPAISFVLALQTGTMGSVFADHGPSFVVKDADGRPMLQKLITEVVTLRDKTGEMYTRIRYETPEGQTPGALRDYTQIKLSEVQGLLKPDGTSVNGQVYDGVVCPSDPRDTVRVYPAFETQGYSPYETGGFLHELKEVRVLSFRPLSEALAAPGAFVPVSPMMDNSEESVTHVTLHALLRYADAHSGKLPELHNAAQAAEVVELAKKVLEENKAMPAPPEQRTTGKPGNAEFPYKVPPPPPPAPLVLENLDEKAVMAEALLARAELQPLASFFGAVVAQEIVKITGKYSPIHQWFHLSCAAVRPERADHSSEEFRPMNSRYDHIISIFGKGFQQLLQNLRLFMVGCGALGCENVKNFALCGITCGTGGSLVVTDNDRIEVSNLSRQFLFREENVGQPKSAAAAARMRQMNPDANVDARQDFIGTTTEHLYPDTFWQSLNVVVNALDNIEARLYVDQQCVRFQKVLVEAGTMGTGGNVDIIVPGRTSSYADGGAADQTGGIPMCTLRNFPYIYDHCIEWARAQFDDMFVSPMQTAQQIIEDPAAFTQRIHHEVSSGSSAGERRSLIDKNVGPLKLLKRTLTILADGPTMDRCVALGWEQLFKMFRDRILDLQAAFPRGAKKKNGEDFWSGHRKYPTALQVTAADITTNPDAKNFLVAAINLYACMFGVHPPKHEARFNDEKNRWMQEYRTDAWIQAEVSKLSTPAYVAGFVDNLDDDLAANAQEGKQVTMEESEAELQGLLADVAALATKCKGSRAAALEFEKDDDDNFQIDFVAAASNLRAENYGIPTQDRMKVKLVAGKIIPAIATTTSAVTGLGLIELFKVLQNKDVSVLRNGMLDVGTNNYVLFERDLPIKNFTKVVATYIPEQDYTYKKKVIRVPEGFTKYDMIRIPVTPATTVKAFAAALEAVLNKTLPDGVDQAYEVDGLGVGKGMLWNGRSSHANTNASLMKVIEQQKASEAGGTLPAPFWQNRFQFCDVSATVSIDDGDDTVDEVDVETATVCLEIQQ

[3] = target: AMP-activated protein kinase, AMPK (Homo sapiens) (UniProt P54646+O43741+P54619+Q9UGJ0+Q9Y478+Q13131+Q9UGI9); test: AMP-dependent Kinase enzyme assay. An in vitro enzyme assay that detects ADP turnover that is directly proportional to AMPK activity. This uses naive AMPK that is activated during the assay with MK-8722; type: functional; conditions: 30 µM
[4] = target: Sialic acid-binding Ig-like lectin 9 (Homo sapiens) (UniProt Q9Y336); test: Hs-Siglec9 ALPHAscreen SOP 20170721; conditions: 10 µM
Sialic acid-binding Ig-like lectin 9 (Homo sapiens), sequence (Q9Y336 whole entry): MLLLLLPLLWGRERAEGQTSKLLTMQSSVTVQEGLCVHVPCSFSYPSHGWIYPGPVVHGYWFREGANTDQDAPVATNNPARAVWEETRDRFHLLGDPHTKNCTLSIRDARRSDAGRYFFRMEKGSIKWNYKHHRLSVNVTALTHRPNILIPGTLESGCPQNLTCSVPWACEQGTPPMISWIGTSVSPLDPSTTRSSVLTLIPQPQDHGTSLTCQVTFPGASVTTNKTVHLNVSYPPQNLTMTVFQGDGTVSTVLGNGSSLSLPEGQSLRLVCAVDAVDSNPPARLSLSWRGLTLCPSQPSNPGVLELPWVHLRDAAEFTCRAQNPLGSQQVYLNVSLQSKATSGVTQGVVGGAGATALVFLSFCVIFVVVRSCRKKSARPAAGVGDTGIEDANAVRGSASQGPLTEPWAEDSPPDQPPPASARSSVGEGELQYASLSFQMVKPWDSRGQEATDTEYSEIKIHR

Trypanosoma cruzi = test: Trypanosoma cruzi phosphomannomutase and mannose-1-phosphate guanylyltransferase assay; type: functional; conditions: 10 µM
[5] = target: T2, Arginase-2, mitochondrial (Homo sapiens) (UniProt P78540); test: in vitro enzyme assay to detect the production of urea directly proportional to the activity of Arginase II; type: functional; conditions: 33.3 µM; also: in the data most compounds retested in dose-response had high values
T2 sequence (whole entry): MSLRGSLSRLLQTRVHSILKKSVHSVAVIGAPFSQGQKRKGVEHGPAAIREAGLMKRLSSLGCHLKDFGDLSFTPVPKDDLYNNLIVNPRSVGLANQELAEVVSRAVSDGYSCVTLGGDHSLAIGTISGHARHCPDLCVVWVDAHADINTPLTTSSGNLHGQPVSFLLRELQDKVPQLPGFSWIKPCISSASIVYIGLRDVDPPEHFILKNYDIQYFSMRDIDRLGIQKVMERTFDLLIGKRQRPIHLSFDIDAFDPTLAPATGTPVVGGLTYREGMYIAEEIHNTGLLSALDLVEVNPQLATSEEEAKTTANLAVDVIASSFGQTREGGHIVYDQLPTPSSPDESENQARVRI

[6] = target: T3, Proteasome subunit beta (Trypanosoma cruzi) (UniProt O96673); test: Trypanosoma cruzi proteasome chymotrypsin-like activity (TcProtChymo) assay.; also: in the data most compounds retested in dose-response had high values; type: functional; conditions: 9.37 µM
T3 sequence (whole entry): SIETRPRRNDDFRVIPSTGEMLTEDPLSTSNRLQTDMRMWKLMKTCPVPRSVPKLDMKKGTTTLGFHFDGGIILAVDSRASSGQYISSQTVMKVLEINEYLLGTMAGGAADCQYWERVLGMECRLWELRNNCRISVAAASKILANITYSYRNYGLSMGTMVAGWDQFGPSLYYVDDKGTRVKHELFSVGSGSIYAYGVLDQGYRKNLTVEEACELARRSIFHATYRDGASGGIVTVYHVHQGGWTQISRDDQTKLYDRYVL

Homo sapiens = species on record: Homo sapiens; test: To identify inhibition of the IFN signalling (Jak-Stat) pathway via expression of an eGFP reporter gene under the control of an IFN-stimulated response element (ISRE) containing MxA promoter.; type: functional; conditions: 30 µM
[7] = target: T4, Tyrosyl-tRNA synthetase, putative (Trypanosoma cruzi (strain CL Brener)) (UniProt Q4DSP6); test: Trypanosoma cruzi tyrosyl tRNA synthetase (TcYRS) _High Tyrosine SOP; type: functional; conditions: 30 µM; also: in the data most compounds retested in dose-response had high values
T4 sequence (whole entry): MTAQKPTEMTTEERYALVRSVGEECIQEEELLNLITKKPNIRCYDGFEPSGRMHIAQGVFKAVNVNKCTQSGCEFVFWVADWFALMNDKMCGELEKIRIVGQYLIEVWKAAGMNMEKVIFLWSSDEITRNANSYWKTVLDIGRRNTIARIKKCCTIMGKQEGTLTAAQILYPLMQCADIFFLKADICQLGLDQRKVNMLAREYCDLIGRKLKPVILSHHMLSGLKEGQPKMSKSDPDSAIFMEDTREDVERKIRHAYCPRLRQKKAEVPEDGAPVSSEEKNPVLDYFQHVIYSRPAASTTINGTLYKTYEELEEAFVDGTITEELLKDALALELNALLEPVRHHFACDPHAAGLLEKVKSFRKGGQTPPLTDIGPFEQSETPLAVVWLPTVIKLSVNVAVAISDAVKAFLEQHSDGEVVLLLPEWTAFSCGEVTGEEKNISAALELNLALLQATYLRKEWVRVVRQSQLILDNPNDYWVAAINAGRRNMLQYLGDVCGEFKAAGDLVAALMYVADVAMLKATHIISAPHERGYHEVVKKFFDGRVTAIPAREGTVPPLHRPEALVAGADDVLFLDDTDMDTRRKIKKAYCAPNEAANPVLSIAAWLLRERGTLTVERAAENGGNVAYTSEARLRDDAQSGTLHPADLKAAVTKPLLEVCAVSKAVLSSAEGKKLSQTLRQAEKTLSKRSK

[8] = target: T4, Tyrosyl-tRNA synthetase, putative (Trypanosoma cruzi (strain CL Brener)); test: Trypanosoma cruzi tyrosyl tRNA synthetase (TcYRS) SOP; type: functional; conditions: 30 µM
[9] = target: Chromo domain-containing protein 1 (Saccharomyces cerevisiae (strain ATCC 204508 / S288c) (Baker's yeast)) (UniProt P32657); test: ScCHD-1 Enzyme Inhibition Assay; type: functional; conditions: 30 µM; also: in the data most compounds retested in dose-response had high values
Chromo domain-containing protein 1 (Saccharomyces cerevisiae (strain ATCC 204508 / S288c) (Baker's yeast)), sequence (P32657 whole entry, the tested form may be a part): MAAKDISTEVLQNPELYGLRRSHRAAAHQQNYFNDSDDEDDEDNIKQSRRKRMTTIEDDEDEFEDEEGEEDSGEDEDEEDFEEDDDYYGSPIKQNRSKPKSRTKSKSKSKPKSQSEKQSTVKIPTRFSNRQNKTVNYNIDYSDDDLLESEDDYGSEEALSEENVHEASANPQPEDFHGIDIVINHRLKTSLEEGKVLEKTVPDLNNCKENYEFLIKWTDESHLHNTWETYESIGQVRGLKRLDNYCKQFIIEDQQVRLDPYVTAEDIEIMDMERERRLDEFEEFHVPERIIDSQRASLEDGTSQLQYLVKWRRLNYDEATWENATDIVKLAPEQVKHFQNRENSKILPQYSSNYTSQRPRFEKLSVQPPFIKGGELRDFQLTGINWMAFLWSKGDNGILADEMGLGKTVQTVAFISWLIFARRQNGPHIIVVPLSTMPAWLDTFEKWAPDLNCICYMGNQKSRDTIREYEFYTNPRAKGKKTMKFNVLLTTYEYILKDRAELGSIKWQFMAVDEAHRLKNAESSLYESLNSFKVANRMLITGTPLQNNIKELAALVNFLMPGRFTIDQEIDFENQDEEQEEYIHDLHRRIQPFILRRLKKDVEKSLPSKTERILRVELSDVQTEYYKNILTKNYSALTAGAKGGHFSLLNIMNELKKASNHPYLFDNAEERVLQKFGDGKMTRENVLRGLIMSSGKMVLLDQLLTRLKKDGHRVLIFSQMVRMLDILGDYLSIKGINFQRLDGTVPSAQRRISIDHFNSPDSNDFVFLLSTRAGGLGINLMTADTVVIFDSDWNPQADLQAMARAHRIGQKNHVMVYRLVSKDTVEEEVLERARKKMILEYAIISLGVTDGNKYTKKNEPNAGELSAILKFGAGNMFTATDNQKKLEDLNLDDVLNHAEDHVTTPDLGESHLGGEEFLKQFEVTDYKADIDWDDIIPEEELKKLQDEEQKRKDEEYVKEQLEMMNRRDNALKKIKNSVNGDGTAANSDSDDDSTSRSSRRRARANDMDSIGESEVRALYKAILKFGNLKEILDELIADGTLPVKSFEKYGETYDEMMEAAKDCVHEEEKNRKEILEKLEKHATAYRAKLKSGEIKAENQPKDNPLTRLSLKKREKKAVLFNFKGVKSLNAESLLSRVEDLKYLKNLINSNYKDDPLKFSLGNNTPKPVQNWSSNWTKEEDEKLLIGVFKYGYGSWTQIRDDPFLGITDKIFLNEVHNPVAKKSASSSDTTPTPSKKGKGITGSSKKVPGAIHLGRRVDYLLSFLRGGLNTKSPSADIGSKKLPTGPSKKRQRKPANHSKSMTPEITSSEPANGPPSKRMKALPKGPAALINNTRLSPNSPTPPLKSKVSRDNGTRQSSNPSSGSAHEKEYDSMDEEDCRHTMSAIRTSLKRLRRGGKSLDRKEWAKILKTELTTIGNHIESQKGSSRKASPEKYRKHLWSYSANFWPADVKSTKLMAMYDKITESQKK

Protein translocase subunit SecA (Escherichia coli (strain K12)), sequence (P10408 whole entry): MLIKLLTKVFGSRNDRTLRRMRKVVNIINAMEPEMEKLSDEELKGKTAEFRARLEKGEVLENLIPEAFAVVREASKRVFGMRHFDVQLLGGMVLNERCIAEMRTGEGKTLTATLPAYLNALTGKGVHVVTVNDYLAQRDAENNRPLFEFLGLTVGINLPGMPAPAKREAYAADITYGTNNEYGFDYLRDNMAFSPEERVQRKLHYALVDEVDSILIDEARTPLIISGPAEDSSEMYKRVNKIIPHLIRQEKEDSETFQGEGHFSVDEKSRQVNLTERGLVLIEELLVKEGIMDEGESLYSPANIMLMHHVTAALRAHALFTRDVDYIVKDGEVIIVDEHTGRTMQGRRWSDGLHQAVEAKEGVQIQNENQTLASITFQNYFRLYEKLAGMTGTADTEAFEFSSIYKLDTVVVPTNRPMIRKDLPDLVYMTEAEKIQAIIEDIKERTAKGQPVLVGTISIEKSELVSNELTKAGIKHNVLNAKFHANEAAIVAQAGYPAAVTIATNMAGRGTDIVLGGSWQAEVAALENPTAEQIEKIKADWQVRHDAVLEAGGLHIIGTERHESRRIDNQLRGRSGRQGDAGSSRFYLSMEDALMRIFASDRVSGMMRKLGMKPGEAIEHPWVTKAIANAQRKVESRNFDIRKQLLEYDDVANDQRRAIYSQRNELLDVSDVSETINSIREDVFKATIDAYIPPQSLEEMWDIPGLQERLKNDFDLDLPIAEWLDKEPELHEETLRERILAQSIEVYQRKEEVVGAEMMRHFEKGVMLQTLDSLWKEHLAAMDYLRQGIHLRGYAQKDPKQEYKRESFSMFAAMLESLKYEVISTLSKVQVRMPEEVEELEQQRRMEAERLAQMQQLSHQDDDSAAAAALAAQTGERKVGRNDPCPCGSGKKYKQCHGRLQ

| SMILES | Percent Effect [1] [%] | Percent Effect [2] [%] | Percent Effect [3] [%] | Percent Effect [4] [%] | Percent Effect (Trypanosoma cruzi) [%] | Percent Effect [5] [%] | Percent Effect [6] [%] | Percent Effect (Homo sapiens) [%] | Percent Effect [7] [%] | Percent Effect [8] [%] | Percent Effect [9] [%] |
| --- | --- | --- | --- | --- | --- | --- | --- | --- | --- | --- | --- |
| CCN1CCN(C(=O)C(C)N2CCN(Cc3nccn3C)CC2)CC1 (stereo not given) | -3.29 | 2.7 | -1.16 | 6.16 | 6.59 | -4.99 | 1.08 | -7.4 | 0.99 | 3.66 | 2.46 |
| c1ncn(CC2CN(CC3CCCC3)CCO2)n1 (stereo not given) | -3.42 | 11.4 | -1.94 | -0.971 | -1.54 | 6.24 | 11.8 | 10.9 | 0 | 7.59 | -14 |
| CCN1CC2(CC1=O)CN(Cc1ccco1)CCN(C(=O)N(C)C)C2 (stereo not given) | -0.643 | 2.74 | 1.96 | 9.02 | -1.39 | 4.39 | 6.59 | -2.04 | 5.21 | 11.1 | 0.322 |
| N#Cc1ccc(N2CCN(C(=O)c3cc(C4CC4)[nH]n3)CC2)c(F)c1 | -6.31 | 8.11 | -4.12 | 19.3 | 5.29 | -4.99 | -0.179 | 7.83 | 4.95 | 23.2 | -7.65 |
| CC(O)CC(C)(C)CNC(=O)NCc1cccc(-n2cncn2)c1 (stereo not given) | -3.57 | -2.7 | -0.791 | 7.51 | 2.64 | 4.22 | 9.53 | -9.29 | 0 | 1.24 | -0.141 |
| C=C(C)COCCNC(=O)C1CCCN1C(C)=O (stereo not given) | -2.72 | 18.2 | -0.215 | 2.93 | 7.3 | -1.78 | 5.41 | 6.11 | 5.83 | 21.9 | -8.29 |
| COCc1nc(C(=O)N2CCCC2c2noc(C(C)C)n2)cs1 (stereo not given) | -3.95 | 1.27 | 8.09 | -0.11 | -1.74 | 3.66 | -0.343 | 3.65 | 3.12 | 5.06 | 11.7 |
| Cc1oc(C)c(C(=O)NCc2cccnc2N(C)C)c1C | -1.52 | 13.2 | 4.37 | -11.8 | -3.57 | -1.53 | 5.35 | -12.2 | 1.47 | 12.2 | -9.19 |
| Cc1cc(N(C)Cc2cc(C)on2)n2nc(C)c(C)c2n1 | 1.74 | 4.17 | -0.739 | -6.39 | -6.71 | 1.32 | 11.4 | 10.3 | 2.1 | 7.69 | -5.04 |
| O=C(NCCc1ccccn1)C1=NN(c2ccccc2)C(=O)CN1 | 0.741 | 15.2 | 0.826 | -11.6 | -9.16 | 6.08 | 4.83 | 11.7 | 2.46 | 13.9 | -1.69 |
| Cc1csc(N2CCN(C(=O)Cc3ccsc3)CC2)n1 | -6.47 | 21.6 | -0.587 | 9.11 | 7.26 | 3.21 | 20.9 | 5.74 | 10.3 | 30.9 | -10.7 |
| O=C(C1=CC2(CCNCC2)c2ccccc21)N1CCCC1 | -0.609 | 2.67 | 6.96 | -3.45 | -7.53 | -56.1 | 7.52 | -19.8 | -3.12 | 2.5 | -6.64 |
| COc1cc(CNc2cnn(C)c2)cc2c1OCCO2 | -3.52 | -13.2 | -22.5 | 3.9 | 1.5 | -1.15 | 4.68 | -1.15 | -13.2 | -14.6 | -4.73 |
| c1cnc(NCc2noc3c2CN(CCN2CCCC2)CC3)nc1 | -1.82 | 8 | -2.08 | 10.5 | 3.48 | -47.5 | 18.1 | -3.46 | 6.25 | 22.5 | -8.39 |
| Cc1cc(NC(=O)NCc2ccccn2)n(C)n1 | -3.34 | -6.33 | 3.11 | 5.94 | 0.103 | -2.37 | 15.6 | -16.7 | 2.08 | 12.7 | -12.3 |
| Cc1nnc(C(C)NCC2(c3ccc(Cl)cc3)CCCC2)o1 (stereo not given) | -2.66 | -8.11 | -5.55 | 5.04 | -1.74 | -4.76 | 7.07 | 19.5 | 0.529 | -4.88 | 0.504 |
| O=C(NCC1CC1)c1nc(COc2ccc3c(c2)OCO3)no1 | 0.685 | 4 | 1.6 | -3.59 | -7.07 | -5.46 | 15.5 | 7.56 | 4.23 | 2.56 | -6.83 |
| N#Cc1ccccc1N1CCCN(C(=O)CCn2cccn2)CC1 | -6.4 | 15.2 | 5.53 | 0.749 | 5.19 | -0.76 | 6.8 | 3.94 | 5.42 | 16.5 | -6.74 |
| CC(C)c1nc(CCNC(=O)NCc2ccnc(N(C)C)c2)cs1 | -3.48 | 6.33 | 8.79 | 4.61 | -0.103 | 5.81 | 9.43 | 12.5 | 1.04 | 5.06 | -13 |
| COc1ccc(C2CCCCCN2S(=O)(=O)N(C)C)cc1 (stereo not given) | -0.837 | 12.5 | -11.6 | 10.4 | -0.291 | 18.1 | 12.5 | 6.25 | 2.1 | 5.13 | -3.74 |
